Laboratory results as given in PubChem BioAssay AID1508635 (National Center for Advancing Translational Sciences (NCATS), 2021).
Inconclusive results are not listed. Entries that show only a call come without a potency. Active and inactive are the calls of the source. Calls follow the shape of the dose curve; as a rule, active = well fitted inhibition curve with a large enough effect; inconclusive = small, poorly fitted or top-dose-only effect; inactive = no such curve, though single readings can be large or run the other way. Numbered stars: 1 amine (or outer) side, 2 acyl side, 3 side chain; on linkers, the order of the positions; unused ones are H or OH. Bridge positions count the residues as written; N and C are the ends. Square brackets hold non-standard residues; d marks the D form. Peptide text beside a SMILES is read from it. I, II: the chains in the order shown. * marks the point of attachment. ξ: configuration not given here. Actinocin(9to1) = Cc1c2oc3c(C)ccc(C(=O)[*:1])c3nc-2c(C(=O)[*:2])c(N)c1=O; ξNMeV = CNC(C(=O)O)C(C)C; Cbz = O=C(OCc1ccccc1)*; Nva = CCC[CH](N)C(=O)O; ξV = CC(C)C(N)C(=O)O; Sar = CNCC(=O)O

Each compound was assayed on zebrafish Abcb4 (ABCB1 homolog) (assay: qHTS for characterization and localization of zebrafish homologs of the human ABCB1 multidrug transporter: ABCB4 transfected cells). Conditions: CellTiter-Glo viability luminescence, 72 h; series mostly up to 46.1 µM.
From the text: The zebrafish has emerged as a potential model to study the blood-brain barrier (BBB) given its similarities with mammalian systems. However, little information has been available with regard to homologous ATP-binding cassette transporters expressed at the zebrafish BBB. Two transporters that are highly expressed at the human BBB are P-glycoprotein (P-gp, encoded by the ABCB1 gene) and ABCG2 (encoded by the ABCG2 gene). In this study, we focus on characterization of P-gp homologs in the zebrafish, which has two genes that are homologous to human ABCB1 - abcb4 and abcb5. We generated stably-transfected cell lines to determine their substrate specificities. […] Zebrafish abcb4 also colocalized with claudin 5 expression in brain endothelial cells.
A high-throughput screen was performed as previously described on empty vector transfected cells, P-gp-overexpressing MDR-19 cells and cells transfected with full-length zebrafish abcb4 (ZF Abcb4) or abcb5 (ZF Abcb5). Briefly, cells were plated into 1536-well plates at a density of 500 cells/well in 5 uL media. P-gp substrate compounds (approximately 90) selected from our previous study were then added at varying concentrations using a 1536-head pin tool (Kalypsis, San Diego, CA) and plates were incubated at 37C in 5% CO2 for 72 h. CellTiter-Glo reagent (Promega) was dispensed into the wells, incubated for 5 min and luminescence was read on a ViewLux instrument (Perkin-Elmer).
Cytotoxic compounds were defined as those that yielded a curve class of -1.1, -1.2, -2.1, -2.2, -2.3, or -2.4, a maximum response of >50% and an AC50 of < 10 uM. All compounds from screening analysis were tested in Vector (empty vector control), MDR-19 (P-gp overexpressing), zebrafish abcb4 (ZF Abcb4) and abcb5 (ZF Abcb5) expression cell lines.
1. Tobie D Lee, Olivia W Lee, Kyle R Brimacombe, Lu Chen, Rajarshi Guha, Sabrina Lusvarghi, Bethilehem G Tebase, Carleen Klumpp-Thomas, Robert W Robey, Suresh V Ambudkar, Min Shen, Michael M Gottesman, Matthew D Hall. A High-Throughput Screen of a Library of Therapeutics Identifies Cytotoxic Substrates of P-glycoprotein. Mol Pharmacol. 2019, Nov;96(5):629-640.
`Cc1cc(N)c2ccccc2[n+]1CCCCCCCCCC[n+]1c(C)cc(N)c2ccccc21` was tested, and the Potency was “inactive”.
For `Cc1ccc(C(=O)N(CCCN)C(c2nc3cc(Cl)ccc3c(=O)n2Cc2ccccc2)C(C)C)cc1` (stereo not given), the Potency was 20.9 µM (active).
`O=C(NC1CCNCC1)c1[nH]ncc1NC(=O)c1c(Cl)cccc1Cl` was tested, and the Potency was “inactive”.
`CN(C)C/C=C/C(=O)Nc1cccc(C(=O)Nc2ccc(Nc3nccc(-c4cccnc4)n3)cc2)c1` was tested, and the Potency was “inactive”.
In the case of `CCN(CCCO)CCCOc1ccc2c(Nc3cc(CC(=O)Nc4cccc(F)c4)[nH]n3)ncnc2c1`, the Potency is reported as “inactive”.
`CN(C)C1CCN(C(=O)c2ccc(NC(=O)Nc3nc(N4CCOCC4)nc(N4CCOCC4)n3)cc2)CC1` was tested, and the Potency was “inactive”.
In the case of `COCCn1c2c([n+](Cc3cnccn3)c1C)C(=O)c1ccccc1C2=O`, the Potency is reported as “inactive”.
In the case of `COC[C@H](NC(=O)c1cnc(C)s1)C(=O)N[C@@H](COC)C(=O)N[C@@H](Cc1ccccc1)C(=O)[C@@]1(C)CO1`, the Potency is reported as 0.935 µM (active).
`CCn1c(-c2nonc2N)nc2c(C#CC(C)(C)O)ncc(OC[C@H]3CCCNC3)c21` was tested, and the Potency was “inactive”.
`COc1cc(N2CCC(O)CC2)ccc1Nc1nc(Nc2ccccc2S(=O)(=O)C(C)C)c2[nH]cnc2n1` was tested, and the Potency was “inactive”.
In the case of `N=C(N)c1ccc(OCCCCCOc2ccc(C(=N)N)cc2)cc1`, the Potency is reported as “inactive”.
`C#Cc1cccc(Nc2ncnc3cc(OC)c(OCCCCCCC(=O)NO)cc23)c1` was tested, and the Potency was 13.2 µM (active).
For `CC(=O)O[C@@H]1C[C@H](O)[C@@]23CO[C@@H](O)C1(C)[C@@H]2C[C@@H](O)[C@]1(C)[C@@H]3C(=O)[C@H](OC(C)=O)[C@@]2(C)[C@H](c3ccoc3)C[C@H]3O[C@]321`, the Potency was 2.96 µM (active).
For `CC(C)(C)c1cnc(CSc2cnc(NC(=O)C3CCNCC3)s2)o1`, the Potency was 38.2 µM (active).
In the case of `Cc1nc(Nc2n[nH]c3c2CN(C(=O)N[C@H](CN(C)C)c2ccccc2)C3(C)C)c2sccc2n1`, the Potency is reported as “inactive”.
With `Cc1c2oc3c(C)ccc(C(=O)N[C@@H]4C(=O)NC(C(C)C)C(=O)N5CCC[C@H]5C(=O)N(C)CC(=O)N(C)C(C(C)C)C(=O)O[C@@H]4C)c3nc-2c(C(=O)N[C@@H]2C(=O)NC(C(C)C)C(=O)N3CCC[C@H]3C(=O)N(C)CC(=O)N(C)C(C(C)C)C(=O)O[C@@H]2C)c(N)c1=O` (stereo not given in full) (I: T[ξV]P[Sar][ξNMeV] / II: T[ξV]P[Sar][ξNMeV]; ester I:1-I:C, II:1-II:C; linker I:N-II:N via Actinocin(9to1)) the Potency was 0.418 µM (active).
With `CC[C@@]1([C@@H]2O[C@@H]([C@H]3O[C@@](O)(CO)[C@H](C)C[C@@H]3C)C[C@@H]2C)CC[C@H]([C@]2(C)CC[C@]3(C[C@H](O)[C@@H](C)[C@@H]([C@@H](C)[C@@H](OC)[C@H](C)C(=O)O)O3)O2)O1` the Potency was 1.05 µM (active).
For `COc1cc2c(NC3CCN(C(C)C)CC3)nc(N3CCCN(C)CC3)nc2cc1OCCCN1CCCC1`, the Potency was “inactive”.
In the case of `COC(C(=O)N1Cc2[nH]nc(NC(=O)c3ccc(N4CCN(C)CC4)cc3)c2C1)c1ccccc1` (stereo not given), the Potency is reported as “inactive”.
`CC(C)C[C@@H](C=O)NC(=O)[C@H](CC(C)C)NC(=O)[C@H](CC(C)C)NC(=O)OCc1ccccc1` (Cbz-Leu-Leu-Leu-aldehyde) was tested, and the Potency was 2.96 µM (active).
`CCCC(C=O)NC(=O)C(CC(C)C)NC(=O)C(CC(C)C)NC(=O)OCc1ccccc1` (stereo not drawn) (Cbz-Leu-Leu-[Nva]-aldehyde; configuration not given here) was tested, and the Potency was 3.72 µM (active).
With `CC(C)CC(=O)Nc1n[nH]c2c1CN(C(=O)C1CCN(C)CC1)C2(C)C` the Potency was “inactive”.
In the case of `CCN1CCN(Cc2ccc(NC(=O)Nc3ccc(Oc4cc(NC)ncn4)cc3)cc2C(F)(F)F)CC1`, the Potency is reported as “inactive”.
For `CN(C)c1ccc(C(=C2C=CC(=[N+](C)C)C=C2)c2ccc(N(C)C)cc2)cc1`, the Potency was 13.2 µM (active).
`CC(C)C[C@H](NC(=O)[C@@H](NC(=O)c1cccc(-c2ccccc2)n1)[C@@H](C)O)B(O)O` was tested, and the Potency was 0.662 µM (active).
For `CC[n+]1c(-c2ccccc2)c2cc(N)ccc2c2ccc(N)cc21`, the Potency was “inactive”.
In the case of `CCS(=O)(=O)c1cccc(-c2cc(C(=O)NC3CCN(C)CC3)c(C)c3[nH]c4ncc(C)cc4c23)c1`, the Potency is reported as “inactive”.
With `CC1(C)CC(NC(=O)C(=O)Nc2ccc(Br)cc2)CC(C)(C)N1` the Potency was “inactive”.
`CC(=O)C1(O)Cc2c(O)c3c(c(O)c2C(OC2CC(N)C(O)C(C)O2)C1)C(=O)c1c(O)cccc1C3=O` (stereo not given) was tested, and the Potency was 0.526 µM (active).
With `CO[C@H]1/C=C/C=C/C=C/C[C@H](OC(=O)[C@@H](C)NC(=O)C2CCCCC2)[C@H](C)[C@@H](O)/C(C)=C/CCc2cc(O)cc(c2)NC(=O)C1` the Potency was “inactive”.
`C[C@@]12O[C@@H](C[C@]1(O)CO)n1c3ccccc3c3c4c(c5c6ccccc6n2c5c31)CNC4=O` was tested, and the Potency was 5.26 µM (active).
For `C[C@@H]1O[C@@H](O[C@H]2[C@H](O)[C@@H](O)[C@H](O[C@H]3[C@H](O[C@H]4CC[C@@]5(C)C(=CC[C@@H]6C5CC[C@]5(C)[C@@H]7[C@H](C[C@@H]65)O[C@]5(CC[C@@](C)(CO[C@@H]6O[C@H](CO)[C@@H](O)[C@H](O)[C@H]6O)O5)[C@H]7C)C4)O[C@H](CO)[C@@H](O)[C@@H]3O)O[C@@H]2CO)[C@H](O)[C@H](O)[C@H]1O` (stereo not given in full), the Potency was “inactive”.
With `CCN(CC)Cc1ccc(C(=O)N(CCc2ccccc2OC)[C@@H]2CCNC2)cc1` the Potency was “inactive”.
`Cc1ccc(-c2ncn(-c3ccc(Nc4nccc(-c5cccc(N6CCOCC6)c5)n4)cc3)n2)cn1` was tested, and the Potency was 4.18 µM (active).
With `C#CCN(Cc1cc2c(=O)n(C)c(CN3CCN(C)CC3)nc2cc1Cl)c1ccc(C(=O)NCc2cccnc2)cc1` the Potency was “inactive”.
In the case of `COc1cc2c(NC3CCN(C(C)C)CC3)nc(N3CCCN(C)CC3)nc2cc1OCCOCCN(C)C`, the Potency is reported as “inactive”.
For `C=C1CO[C@@]2(O[C@H]3CC4C5CC=C6C[C@@H](O)C[C@@H](O[C@@H]7OC[C@H](O)[C@H](O[C@@H]8OC[C@@H](O)[C@H](O)[C@H]8O)[C@H]7O[C@@H]7O[C@@H](C)[C@H](OC(C)=O)[C@@H](OC(C)=O)[C@H]7OC(C)=O)[C@]6(C)C5CC[C@]4(C)[C@@H]3[C@@H]2C)[C@@H](O)[C@H]1OC1OC(C)C(O)C(O)C1O` (stereo not given in full), the activity change, negative = inhibition was 4.44% [at 8.96 µM] (inactive).
`CC1(C)CC[C@]2(C(=O)OC3OC(CO)C(O)C(O)C3O)CC[C@]3(C)C(=CCC4[C@@]5(C)CC[C@H](OC6OC(C(=O)O)C(O)C(O)C6O)C(CO)(CO)C5CC[C@]43C)[C@@H]2C1` (stereo not given in full) was tested, and the Potency was “inactive”.
In the case of `Cc1cc(Nc2cc(N3CCN(C)CC3)nc(Sc3ccc(NC(=O)C4CC4)cc3)n2)n[nH]1`, the Potency is reported as “inactive”.
For `O=C(NC1CC1)c1cccc(-c2ccc3c(NC(=O)C4CC4)n[nH]c3c2)c1`, the Potency was “inactive”.
